Some test systems named below: SK-MEL-2 melanoma; EKVX NSCLC; SN12C renal; UO-31 renal; TK-10 renal; ACHN renal; CAKI-1 renal; A498 renal; CCRF-CEM leukemia; MOLT-4 leukemia; RPMI-8226 leukemia; OVCAR-8 ovarian; OVCAR-5 ovarian; OVCAR-4 ovarian; SK-OV-3 ovarian; OVCAR-3 ovarian; HS 578T breast; NCI/ADR-RES ovarian; IGROV1 ovarian.
Holding throughout (test): NCI-60 one-dose screen, 48 h (100 = growth as untreated, 0 = no growth, -100 = all killed)
Common to all, as to details: 10 µM unless noted

Compounds without any hit were thinned out: in the full panel of roughly 83,000, 20% have a hit.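 Each cell line was grown in a 96-well plate and treated with one concentration of compound for 48 hours. Values below 10 were considered active.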 A number with no mark means an inactive call. Active and inactive are the calls of the source.

Turning to `C#Cc1cccc(NC(=O)c2ccc(NC(=O)C=C)cc2)c1`, the growth in the assay on SK-MEL-2 melanoma was 79.3% [8.25 µM]; with EKVX NSCLC, 102% [8.25 µM]; in the assay with SN12C renal, 67.5% [8.25 µM]; with UO-31 renal, -67.2% [8.25 µM] (active); in the assay with TK-10 renal, 69.9% [8.25 µM]; in the assay with ACHN renal it was 63.8% [8.25 µM]. Also, the growth in the assay on CAKI-1 renal was 63.2% [8.25 µM]; in the assay with A498 renal, 40.8% [8.25 µM]; in the assay with CCRF-CEM leukemia it was 71.5% [8.25 µM]; in the assay with MOLT-4 leukemia it was 76.8% [8.25 µM]; in the assay on RPMI-8226 leukemia, 60.2% [8.25 µM]; with OVCAR-8 ovarian, 75.9% [8.25 µM]. Also, the growth with OVCAR-5 ovarian is 86.7% [8.25 µM]; in the assay on OVCAR-4 ovarian it was 88.9% [8.25 µM]; with SK-OV-3 ovarian, 97% [8.25 µM]; with OVCAR-3 ovarian, 70.5% [8.25 µM]; in the assay with HS 578T breast, 94.2% [8.25 µM]; in the assay with NCI/ADR-RES ovarian it was 73.9% [8.25 µM].

Consider `Cc1nc2ccccc2c(/C=C/c2ccccc2)c1C(=O)/C=C/c1ccc(C(F)(F)F)cc1`, for which the growth with SK-MEL-2 melanoma is -22.5% (active); in the assay with EKVX NSCLC, -28.8% (active); in the assay with SN12C renal, -61.5% (active); in the assay on UO-31 renal, -96.9% (active); in the assay with TK-10 renal, -51.2% (active); with ACHN renal, -98.4% (active). Also, the growth is -76.6% (active) in the assay on CAKI-1 renal; -59.4% (active) in the assay with A498 renal; 9.14% (active) in the assay with CCRF-CEM leukemia; 4.69% (active) in the assay on MOLT-4 leukemia; -29.1% (active) in the assay with RPMI-8226 leukemia; 10.3% in the assay with OVCAR-8 ovarian. Moreover, the growth was -34.6% (active) in the assay on OVCAR-5 ovarian; -42.8% (active) in the assay with OVCAR-4 ovarian; 7.69% (active) in the assay with SK-OV-3 ovarian; -72.4% (active) in the assay on IGROV1 ovarian; -10.9% (active) in the assay with HS 578T breast; -1.24% (active) in the assay with NCI/ADR-RES ovarian.

Take `Cn1cc(-c2cc3ncnc(Nc4ccc(CC(=O)Nc5cc(C(C)(C)C)on5)cc4)c3s2)cn1`: the growth with SK-MEL-2 melanoma was 14%; with EKVX NSCLC, 60.2%; with SN12C renal, 15.4%; with UO-31 renal, 11%; with TK-10 renal, 17.8%; in the assay with ACHN renal, 14.1%. In addition, the growth is 9.29% (active) with CAKI-1 renal; -18.6% (active) in the assay with A498 renal; 10.8% in the assay on CCRF-CEM leukemia; 17.4% in the assay on MOLT-4 leukemia; 40.7% in the assay on OVCAR-8 ovarian; 61.6% in the assay on OVCAR-5 ovarian. In addition, the growth in the assay on OVCAR-4 ovarian is 34.7%; with SK-OV-3 ovarian, 10.4%; with IGROV1 ovarian it was 11.1%; with OVCAR-3 ovarian it was 36.6%; in the assay with HS 578T breast, 15.6%; with NCI/ADR-RES ovarian it was 60.6%.

In the case of `C#Cc1cccc(NC(=O)Nc2ccccc2NC(=O)CCl)c1`, the growth is -56% [8.25 µM] (active) in the assay with SK-MEL-2 melanoma; 71.9% [8.25 µM] in the assay with EKVX NSCLC; -68.6% [8.25 µM] (active) in the assay on SN12C renal; -97.7% [8.25 µM] (active) with UO-31 renal; -27.8% [8.25 µM] (active) in the assay with TK-10 renal; -84.1% [8.25 µM] (active) with ACHN renal. Besides, the growth was -85.2% [8.25 µM] (active) in the assay with CAKI-1 renal; -93.4% [8.25 µM] (active) in the assay on A498 renal; 22.2% [8.25 µM] in the assay on CCRF-CEM leukemia; 24.5% [8.25 µM] in the assay with MOLT-4 leukemia; 10.7% [8.25 µM] in the assay on RPMI-8226 leukemia; -13.6% [8.25 µM] (active) with OVCAR-8 ovarian. Moreover, the growth in the assay with OVCAR-5 ovarian was -26% [8.25 µM] (active); with OVCAR-4 ovarian, -33.4% [8.25 µM] (active); in the assay on SK-OV-3 ovarian it was 85.3% [8.25 µM]; with IGROV1 ovarian, -54.4% [8.25 µM] (active); in the assay with HS 578T breast, -1.15% [8.25 µM] (active); with NCI/ADR-RES ovarian, -2.56% [8.25 µM] (active).

In the case of `COc1ccc(N2C(=O)C(Oc3ccccc3)C2c2ccc(C)cc2)cc1` (centres undefined), the growth is 106% with SK-MEL-2 melanoma; 88.8% in the assay on EKVX NSCLC; 104% with SN12C renal; 91.9% with UO-31 renal; 126% in the assay with TK-10 renal; 95.7% with ACHN renal. The growth was 93% with CAKI-1 renal; 77.9% in the assay on A498 renal; 101% in the assay on CCRF-CEM leukemia; 101% in the assay on MOLT-4 leukemia; 106% in the assay with RPMI-8226 leukemia; 91.8% in the assay with OVCAR-8 ovarian. The growth in the assay with OVCAR-5 ovarian was 100%; in the assay with OVCAR-4 ovarian it was 93.4%; in the assay with SK-OV-3 ovarian, 106%; in the assay with OVCAR-3 ovarian, 112%; in the assay on HS 578T breast, 94%; with NCI/ADR-RES ovarian, 101%.

Turning to `N#C/C(=C\c1cccc2cnccc12)n1nnc2cccc(F)c21`, the growth with SK-MEL-2 melanoma was 52.8%; in the assay with EKVX NSCLC it was 24.9%; in the assay with SN12C renal, 17.7%; in the assay on UO-31 renal, 41.4%; in the assay on TK-10 renal, 34.4%; in the assay on ACHN renal it was 16.9%. Also, the growth was 41.5% with CAKI-1 renal; 67.7% with A498 renal; 17.6% in the assay on CCRF-CEM leukemia; 26.2% with MOLT-4 leukemia; 6.88% (active) in the assay with RPMI-8226 leukemia; 41.7% in the assay with OVCAR-8 ovarian. Also, the growth is 31.8% in the assay with OVCAR-5 ovarian; 38.7% with OVCAR-4 ovarian; 90.2% with SK-OV-3 ovarian; 35.3% in the assay on OVCAR-3 ovarian; 47.1% in the assay on HS 578T breast; 23.8% with NCI/ADR-RES ovarian.

With `O=C(N=c1oc2ccccc2cc1-c1cc2ccccc2[nH]1)Nc1ccc(Cl)cc1`, the growth in the assay with SK-MEL-2 melanoma was 113%; in the assay on EKVX NSCLC it was 88.1%; in the assay with SN12C renal, 92.6%; with UO-31 renal it was 61.2%; in the assay with TK-10 renal it was 151%; in the assay with ACHN renal, 91.3%. In addition, the growth in the assay with CAKI-1 renal is 72.2%; with A498 renal, 121%; with CCRF-CEM leukemia, 109%; with MOLT-4 leukemia it was 95.8%; in the assay with RPMI-8226 leukemia, 88.3%; with OVCAR-8 ovarian, 99.7%. The growth in the assay with OVCAR-5 ovarian was 101%; in the assay on OVCAR-4 ovarian, 91.9%; with SK-OV-3 ovarian, 89.4%; in the assay with OVCAR-3 ovarian it was 103%; in the assay on HS 578T breast, 96.5%; in the assay on NCI/ADR-RES ovarian, 98.7%.

Turning to `CCOC(=O)/C(C#N)=C\Nc1ccc2ncnc(Nc3ccc(Cl)cc3Cl)c2c1`, the growth in the assay with SK-MEL-2 melanoma is 110%; in the assay on EKVX NSCLC it was 41.7%; in the assay on SN12C renal, 89.5%; in the assay with UO-31 renal it was 42%; in the assay on TK-10 renal it was 44.2%; in the assay with ACHN renal, 62.9%. Moreover, the growth is 39% in the assay on CAKI-1 renal; 48.7% in the assay on A498 renal; 70.9% in the assay on CCRF-CEM leukemia; 58.8% with MOLT-4 leukemia; 79.5% with RPMI-8226 leukemia; 87% with OVCAR-8 ovarian. Further, the growth with OVCAR-5 ovarian is 82.2%; in the assay on OVCAR-4 ovarian, 95.1%; with SK-OV-3 ovarian it was 97%; in the assay with OVCAR-3 ovarian it was 67.6%; in the assay on HS 578T breast, 75.5%; with NCI/ADR-RES ovarian, 85.4%.

Values taken from PubChem BioAssay (NCI).
